The values below come from article PMC7862700, “An all-to-all approach to the identification of sequence-specific readers for epigenetic DNA modifications on cytosine”.

Holding throughout (assay): DAPPL (digital affinity profiling via proximity ligation, sequencing); 10 mM Tris-HCl pH 7.5, 50 mM NaCl, 1 mM DTT, 4% glycerol, room temperature, 30 min; GST-TFs on glutathione beads, 16-mer random dsDNA library, 0.1% formaldehyde crosslink after washing; high values mean tight binding
Common to all, as to details: protein: recombinant; tags: N-terminal GST; dsDNA, one strand shown

One assay addresses ELF4 (Homo sapiens, UniProt Q99607 1-663). Summed up: (§1)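 Human transcription factors carrying a GST fusion were produced in yeast, bound to glutathione beads, tagged with DNA barcodes and pooled together with a tag-only sample. Each pool was held with 200 nmole of a random double-stranded 16-mer DNA library in Tris/NaCl/DTT/glycerol buffer for 30 min at room temperature, then washed, crosslinked in 0.1% formaldehyde, proximity-ligated with BsaI/T4 ligase (1 h, 37 °C), PCR-amplified and sequenced on an Illumina NextSeq500. Binding signal is the read frequency of each hexamer for a given factor divided by its frequency in the tag-only sample.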

The target in a further assay is T1, ELF3 (Homo sapiens, UniProt P78545 1-371).
T1 sequence: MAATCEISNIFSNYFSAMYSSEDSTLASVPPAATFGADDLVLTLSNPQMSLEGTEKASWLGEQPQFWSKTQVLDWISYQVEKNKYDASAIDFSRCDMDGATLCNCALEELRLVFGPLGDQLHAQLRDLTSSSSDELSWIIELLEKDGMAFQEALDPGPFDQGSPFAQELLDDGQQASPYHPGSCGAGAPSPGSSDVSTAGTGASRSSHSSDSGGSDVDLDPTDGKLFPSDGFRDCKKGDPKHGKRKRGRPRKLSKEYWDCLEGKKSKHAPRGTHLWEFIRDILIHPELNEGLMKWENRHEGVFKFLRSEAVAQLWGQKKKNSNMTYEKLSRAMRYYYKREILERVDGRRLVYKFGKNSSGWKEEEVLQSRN
An outline of the steps:
as §1

A further assay addresses CRX (Homo sapiens, UniProt O43186 1-299). An outline of the steps: as §1
A further assay deals with T2, ETV3L (Homo sapiens, UniProt Q6ZN32 1-361).
T2 sequence: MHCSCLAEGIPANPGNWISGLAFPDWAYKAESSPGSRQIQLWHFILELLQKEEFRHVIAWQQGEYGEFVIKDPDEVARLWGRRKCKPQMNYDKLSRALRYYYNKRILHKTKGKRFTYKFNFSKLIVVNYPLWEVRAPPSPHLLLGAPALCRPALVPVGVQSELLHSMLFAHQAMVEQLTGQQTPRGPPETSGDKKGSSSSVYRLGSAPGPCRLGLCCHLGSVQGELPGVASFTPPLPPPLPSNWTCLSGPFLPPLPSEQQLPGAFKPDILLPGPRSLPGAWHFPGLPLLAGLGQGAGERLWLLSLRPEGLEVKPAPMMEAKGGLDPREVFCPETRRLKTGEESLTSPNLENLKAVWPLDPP
An outline of the steps: as §1

A further assay has as its target T3, ELK4 (Homo sapiens, UniProt P28324-2 1-405).
T3 sequence: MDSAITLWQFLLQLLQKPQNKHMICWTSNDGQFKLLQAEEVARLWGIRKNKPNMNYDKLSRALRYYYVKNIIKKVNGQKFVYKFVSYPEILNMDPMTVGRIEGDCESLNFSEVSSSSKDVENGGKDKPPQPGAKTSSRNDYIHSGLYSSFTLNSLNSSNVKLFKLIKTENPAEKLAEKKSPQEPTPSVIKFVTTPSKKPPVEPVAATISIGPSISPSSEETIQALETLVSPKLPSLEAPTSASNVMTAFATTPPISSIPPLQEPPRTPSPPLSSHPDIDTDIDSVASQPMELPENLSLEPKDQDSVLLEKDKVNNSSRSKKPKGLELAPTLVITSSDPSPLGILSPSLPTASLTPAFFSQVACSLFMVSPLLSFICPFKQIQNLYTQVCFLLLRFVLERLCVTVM
Summed up:
as §1

In the next assay the target is ETV1 (Homo sapiens, UniProt P50549 1-477). Summed up:
as §1

The next assay concerns the target SPIB (Homo sapiens, UniProt Q01892 1-262). An outline of the steps:
as §1

The target in a further assay is T4, ELK1 (Homo sapiens, UniProt P19419 1-428).
T4 sequence: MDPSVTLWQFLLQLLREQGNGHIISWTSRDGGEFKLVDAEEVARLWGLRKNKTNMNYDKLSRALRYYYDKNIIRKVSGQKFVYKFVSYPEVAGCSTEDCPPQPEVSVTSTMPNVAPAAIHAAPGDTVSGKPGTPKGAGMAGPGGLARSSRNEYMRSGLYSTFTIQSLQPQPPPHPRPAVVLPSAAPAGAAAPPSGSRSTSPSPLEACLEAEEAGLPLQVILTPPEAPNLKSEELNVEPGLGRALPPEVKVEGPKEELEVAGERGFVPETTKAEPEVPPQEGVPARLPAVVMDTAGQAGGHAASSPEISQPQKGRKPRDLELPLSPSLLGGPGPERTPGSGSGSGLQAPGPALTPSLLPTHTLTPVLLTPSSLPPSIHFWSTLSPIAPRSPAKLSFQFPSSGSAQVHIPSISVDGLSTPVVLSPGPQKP
An outline of the steps: as §1

The target in a further assay is T5, ERG (Homo sapiens, UniProt P11308 1-479).
T5 sequence: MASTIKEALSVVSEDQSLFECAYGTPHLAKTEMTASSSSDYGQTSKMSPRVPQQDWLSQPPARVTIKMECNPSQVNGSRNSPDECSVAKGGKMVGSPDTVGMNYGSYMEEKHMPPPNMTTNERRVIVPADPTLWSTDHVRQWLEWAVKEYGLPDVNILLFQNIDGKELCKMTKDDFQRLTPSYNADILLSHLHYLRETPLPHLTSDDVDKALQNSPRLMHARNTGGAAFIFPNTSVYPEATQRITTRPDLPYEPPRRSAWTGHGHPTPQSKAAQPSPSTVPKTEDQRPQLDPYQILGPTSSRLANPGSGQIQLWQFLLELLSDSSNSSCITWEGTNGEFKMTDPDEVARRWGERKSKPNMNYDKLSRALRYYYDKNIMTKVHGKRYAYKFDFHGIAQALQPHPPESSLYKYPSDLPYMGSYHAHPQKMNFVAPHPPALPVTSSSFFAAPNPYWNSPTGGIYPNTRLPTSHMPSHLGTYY
Summed up:
as §1

The target of the next assay is T6, EHF (Homo sapiens, UniProt Q9NZC4 1-300).
T6 sequence: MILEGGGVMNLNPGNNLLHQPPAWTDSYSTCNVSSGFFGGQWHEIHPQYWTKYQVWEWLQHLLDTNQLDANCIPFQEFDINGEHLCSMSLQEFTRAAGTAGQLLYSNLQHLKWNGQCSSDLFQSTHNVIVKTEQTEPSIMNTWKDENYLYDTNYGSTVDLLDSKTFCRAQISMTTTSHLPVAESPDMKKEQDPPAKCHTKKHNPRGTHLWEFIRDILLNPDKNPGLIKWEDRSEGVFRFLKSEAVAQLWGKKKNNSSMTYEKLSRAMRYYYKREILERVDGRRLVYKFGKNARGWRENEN
An outline of the steps:
as §1

The target in the next assay is T7, ELK3 (Homo sapiens, UniProt P41970 1-407).
T7 sequence: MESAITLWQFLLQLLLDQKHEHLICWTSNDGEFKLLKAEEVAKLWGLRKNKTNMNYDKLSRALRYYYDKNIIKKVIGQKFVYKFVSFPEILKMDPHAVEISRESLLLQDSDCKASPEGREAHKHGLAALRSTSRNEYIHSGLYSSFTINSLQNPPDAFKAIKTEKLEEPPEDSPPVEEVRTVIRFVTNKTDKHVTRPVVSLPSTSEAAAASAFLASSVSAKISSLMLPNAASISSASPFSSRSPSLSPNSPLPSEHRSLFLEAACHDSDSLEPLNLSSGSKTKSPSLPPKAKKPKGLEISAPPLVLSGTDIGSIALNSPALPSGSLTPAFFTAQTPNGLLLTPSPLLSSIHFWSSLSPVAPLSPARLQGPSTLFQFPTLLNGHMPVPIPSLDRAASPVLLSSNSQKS
An outline of the steps:
as §1

The next assay concerns the target T8, FEV (Homo sapiens, UniProt Q99581 1-238).
T8 sequence: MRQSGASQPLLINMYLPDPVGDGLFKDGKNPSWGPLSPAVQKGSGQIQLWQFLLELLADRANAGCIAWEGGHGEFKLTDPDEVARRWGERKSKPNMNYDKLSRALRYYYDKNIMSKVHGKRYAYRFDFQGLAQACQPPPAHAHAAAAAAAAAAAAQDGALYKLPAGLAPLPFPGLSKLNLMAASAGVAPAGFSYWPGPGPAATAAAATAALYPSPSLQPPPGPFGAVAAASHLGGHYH
Summed up: as §1

Another assay has as its target T9, ETV2 (Homo sapiens, UniProt O00321 1-342).
T9 sequence: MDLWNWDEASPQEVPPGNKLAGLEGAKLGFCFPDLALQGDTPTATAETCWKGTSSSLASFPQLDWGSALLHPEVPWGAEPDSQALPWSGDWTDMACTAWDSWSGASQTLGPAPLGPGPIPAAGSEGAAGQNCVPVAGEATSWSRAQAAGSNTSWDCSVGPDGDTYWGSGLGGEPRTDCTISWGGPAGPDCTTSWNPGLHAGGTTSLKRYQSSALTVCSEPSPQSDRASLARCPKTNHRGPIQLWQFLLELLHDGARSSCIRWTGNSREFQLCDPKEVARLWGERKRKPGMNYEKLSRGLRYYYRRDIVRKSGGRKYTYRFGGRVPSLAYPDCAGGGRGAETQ
An outline of the steps:
as §1

The next assay has as its target T10, ETV3 (Homo sapiens, UniProt P41162-2 1-143).
T10 sequence: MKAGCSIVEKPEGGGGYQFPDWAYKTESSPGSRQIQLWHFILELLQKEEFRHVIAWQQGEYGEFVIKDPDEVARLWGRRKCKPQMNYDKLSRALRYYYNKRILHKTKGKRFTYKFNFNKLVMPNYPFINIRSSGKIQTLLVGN
An outline of the steps: as §1

For a further assay, the target named is ETV6 (Homo sapiens, UniProt P41212 1-452). Summed up:
as §1

For a further assay, the target named is ELF1 (Homo sapiens, UniProt P32519 1-619). Summed up: as §1
Chain of ELF1 (P32519 whole entry): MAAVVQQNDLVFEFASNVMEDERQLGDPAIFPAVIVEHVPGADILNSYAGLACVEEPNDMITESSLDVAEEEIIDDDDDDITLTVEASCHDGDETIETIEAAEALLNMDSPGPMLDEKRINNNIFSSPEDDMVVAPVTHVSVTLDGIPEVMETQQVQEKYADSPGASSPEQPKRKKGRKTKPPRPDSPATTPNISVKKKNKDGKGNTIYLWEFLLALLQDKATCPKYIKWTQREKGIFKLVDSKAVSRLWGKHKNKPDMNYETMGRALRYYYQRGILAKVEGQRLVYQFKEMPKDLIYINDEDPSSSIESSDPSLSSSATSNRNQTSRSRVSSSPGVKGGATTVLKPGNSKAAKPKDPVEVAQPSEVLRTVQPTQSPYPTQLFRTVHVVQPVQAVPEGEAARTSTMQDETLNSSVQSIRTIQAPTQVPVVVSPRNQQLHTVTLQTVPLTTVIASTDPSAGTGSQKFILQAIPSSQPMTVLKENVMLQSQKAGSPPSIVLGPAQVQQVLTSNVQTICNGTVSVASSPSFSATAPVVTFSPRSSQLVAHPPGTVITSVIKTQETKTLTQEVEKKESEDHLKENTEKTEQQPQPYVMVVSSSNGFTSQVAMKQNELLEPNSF

Chain of SPIB (Q01892 whole entry): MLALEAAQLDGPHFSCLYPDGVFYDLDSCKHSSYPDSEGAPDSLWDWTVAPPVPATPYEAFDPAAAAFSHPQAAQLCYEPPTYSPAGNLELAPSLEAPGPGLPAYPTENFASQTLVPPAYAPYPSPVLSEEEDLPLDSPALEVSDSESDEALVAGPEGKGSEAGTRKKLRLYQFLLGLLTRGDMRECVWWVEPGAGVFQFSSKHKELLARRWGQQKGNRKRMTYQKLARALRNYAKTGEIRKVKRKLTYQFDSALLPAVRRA
Chain of ELF4 (Q99607 whole entry, the tested form may be a part): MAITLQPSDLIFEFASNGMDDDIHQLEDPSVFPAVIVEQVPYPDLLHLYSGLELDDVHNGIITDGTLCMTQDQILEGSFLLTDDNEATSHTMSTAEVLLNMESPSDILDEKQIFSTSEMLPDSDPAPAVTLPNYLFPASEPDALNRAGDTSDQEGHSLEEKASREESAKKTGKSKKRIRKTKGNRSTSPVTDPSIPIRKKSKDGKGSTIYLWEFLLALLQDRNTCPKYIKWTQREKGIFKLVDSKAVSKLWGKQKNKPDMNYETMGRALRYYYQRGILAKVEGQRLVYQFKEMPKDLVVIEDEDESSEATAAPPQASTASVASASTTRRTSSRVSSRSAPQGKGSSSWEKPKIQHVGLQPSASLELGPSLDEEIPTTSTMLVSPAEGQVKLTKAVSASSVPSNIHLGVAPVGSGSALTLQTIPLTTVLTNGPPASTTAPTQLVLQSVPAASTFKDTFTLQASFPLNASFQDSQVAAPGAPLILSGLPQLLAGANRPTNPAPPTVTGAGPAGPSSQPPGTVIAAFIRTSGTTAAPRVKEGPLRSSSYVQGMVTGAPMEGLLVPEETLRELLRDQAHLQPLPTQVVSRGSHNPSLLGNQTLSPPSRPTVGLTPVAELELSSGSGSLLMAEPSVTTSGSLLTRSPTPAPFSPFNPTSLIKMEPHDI
Chain of ETV6 (P41212 whole entry): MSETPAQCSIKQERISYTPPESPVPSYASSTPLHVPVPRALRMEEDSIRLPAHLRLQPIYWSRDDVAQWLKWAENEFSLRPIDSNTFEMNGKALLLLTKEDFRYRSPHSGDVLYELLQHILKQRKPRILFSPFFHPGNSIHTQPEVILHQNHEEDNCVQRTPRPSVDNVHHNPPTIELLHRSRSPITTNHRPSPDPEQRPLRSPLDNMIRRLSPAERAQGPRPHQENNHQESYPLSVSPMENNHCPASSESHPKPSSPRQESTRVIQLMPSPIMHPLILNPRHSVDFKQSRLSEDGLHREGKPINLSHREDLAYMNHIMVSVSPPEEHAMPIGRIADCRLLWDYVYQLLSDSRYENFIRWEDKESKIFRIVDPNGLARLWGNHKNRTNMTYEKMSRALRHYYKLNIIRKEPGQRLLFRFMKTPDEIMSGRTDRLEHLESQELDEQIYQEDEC
Chain of ETV1 (P50549 whole entry): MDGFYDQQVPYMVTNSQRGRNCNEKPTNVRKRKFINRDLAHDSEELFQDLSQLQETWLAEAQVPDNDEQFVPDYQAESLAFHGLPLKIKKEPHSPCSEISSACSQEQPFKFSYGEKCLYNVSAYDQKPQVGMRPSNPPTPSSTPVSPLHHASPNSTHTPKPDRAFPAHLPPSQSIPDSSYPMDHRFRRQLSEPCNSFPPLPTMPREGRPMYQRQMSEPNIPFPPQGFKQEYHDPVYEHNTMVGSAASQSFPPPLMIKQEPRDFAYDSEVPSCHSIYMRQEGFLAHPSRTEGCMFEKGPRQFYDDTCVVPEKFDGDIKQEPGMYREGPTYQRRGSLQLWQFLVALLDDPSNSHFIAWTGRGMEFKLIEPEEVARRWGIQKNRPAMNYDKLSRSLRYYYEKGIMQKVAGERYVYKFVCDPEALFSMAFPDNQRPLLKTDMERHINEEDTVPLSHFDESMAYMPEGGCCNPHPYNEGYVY
Chain of CRX (O43186 whole entry): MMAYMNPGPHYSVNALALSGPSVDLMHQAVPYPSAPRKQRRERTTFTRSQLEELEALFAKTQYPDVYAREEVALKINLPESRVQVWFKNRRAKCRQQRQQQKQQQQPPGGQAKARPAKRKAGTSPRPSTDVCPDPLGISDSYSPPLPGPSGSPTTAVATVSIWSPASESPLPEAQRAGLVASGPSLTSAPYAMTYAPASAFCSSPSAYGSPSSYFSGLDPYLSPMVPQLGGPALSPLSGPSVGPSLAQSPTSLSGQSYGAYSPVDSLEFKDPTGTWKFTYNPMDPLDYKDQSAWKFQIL

With GACTAT, the binding signal with ELF4 is 1.01 fold enrichment (6-mer frequency, TF over GST control); with ELF3 it was 1.03 fold enrichment (6-mer frequency, TF over GST control); with CRX it was 1.02 fold enrichment (6-mer frequency, TF over GST control); with ETV3L, 1.04 fold enrichment (6-mer frequency, TF over GST control).

Turning to GAGCTC, the binding signal was 1.02 fold enrichment (6-mer frequency, TF over GST control) with ELF4; 1.04 fold enrichment (6-mer frequency, TF over GST control) in the assay with ELK4; 1.05 fold enrichment (6-mer frequency, TF over GST control) in the assay with ETV1.

Consider GCAGGT, for which the binding signal with ELK4 was 1.01 fold enrichment (6-mer frequency, TF over GST control).

Take ACAGTT: the binding signal with ELK4 is 1.02 fold enrichment (6-mer frequency, TF over GST control).

With CCGCGG, the binding signal with SPIB was 1.04 fold enrichment (6-mer frequency, TF over GST control); with ELF4, 1.01 fold enrichment (6-mer frequency, TF over GST control).

For CCGGCG, the binding signal with ELK1 was 1.09 fold enrichment (6-mer frequency, TF over GST control); with ERG, 1.09 fold enrichment (6-mer frequency, TF over GST control); in the assay with EHF, 1.03 fold enrichment (6-mer frequency, TF over GST control); with SPIB, 1.15 fold enrichment (6-mer frequency, TF over GST control); in the assay with ELK3, 1.02 fold enrichment (6-mer frequency, TF over GST control); in the assay with FEV, 1.25 fold enrichment (6-mer frequency, TF over GST control). For the same sequence, the binding signal is 1.14 fold enrichment (6-mer frequency, TF over GST control) with ELK4; 1.04 fold enrichment (6-mer frequency, TF over GST control) with ETV2; 1.07 fold enrichment (6-mer frequency, TF over GST control) with ETV3L; 1.05 fold enrichment (6-mer frequency, TF over GST control) with ETV3; 1.11 fold enrichment (6-mer frequency, TF over GST control) with ETV6.

On to GCAGCA, for which the binding signal with ELF1 is 1.03 fold enrichment (6-mer frequency, TF over GST control); with SPIB, 1.02 fold enrichment (6-mer frequency, TF over GST control); with ELF4, 1.01 fold enrichment (6-mer frequency, TF over GST control); in the assay with ETV2, 1.01 fold enrichment (6-mer frequency, TF over GST control).

On to GTCACC, for which the binding signal in the assay with ELF4 is 1.01 fold enrichment (6-mer frequency, TF over GST control).
